Source: ChEMBL document CHEMBL3433997, “St. Jude Leishmania screening dataset” (2016)

target: Hexose transporter 1 (Plasmodium falciparum) (UniProt O97467); test: ST_JUDE_LEISH: Cytotoxicity at 2uM final concentration against transgenic Leishmania Mexicana promastigotes LmPfHT that are glucose transport deficient and complemented with the Plasmodium falciparum hexose transporter. Activity is measured by DNA content using SYBR green in vitro; assay type: functional

| Structure (SMILES) | inhibition |
| --- | --- |
| COc1cc2ccccc2cc1OCCCN1CCN(CC(c2ccc(F)cc2)N2CCN(C(C)C)CC2)CC1 (stereo not given) | -0.78% |
| O=C(/C=C/c1ccc(Cl)c(Cl)c1)NCCCCCCN1CCN(C(=O)Nc2cccc(Cl)c2)CC1 | 1.97% |
| O=C(Nc1cccc(C(F)(F)F)c1)Nc1ccc(Cl)c(C(F)(F)F)c1 | -2.17% |
| OC(c1ccc2ccccc2c1)C1CN(CCc2ccccc2)CCC1(O)c1ccccc1 (stereo not given) | -3.49% |
| COc1ccccc1C1CC(c2ccccc2)=NN1C(=O)c1ccco1 (stereo not given) | -0.6% |
| O=C(Nc1ccc(-c2cccc(-c3nc4cc(C(F)(F)F)ccc4[nH]3)c2)cc1)c1csnn1 | 23.4% |
| Nc1c2c(nc3ccccc13)C(=Cc1ccc(O)cc1)CCC2 | 8.35% |
| Cc1ccc2nc(Cl)c3cc(C(=O)NCCCN4CCCC4)sc3c2c1 | 10.2% |
| CCOc1ccc2c(=NN=Cc3ccccn3)cc(C)[nH]c2c1 | 7.32% |
| c1ccc(-c2cc3cccc(-c4nc5cnccc5[nH]4)c3o2)cc1 | 11.5% |
| O=C(CCNc1ccnc(NCCc2ccc(F)cc2)n1)Nc1ccccc1 | 4.56% |
| COc1ccccc1-n1c(-c2ccc3ccccc3c2)csc1=NC(=O)c1ccccc1 | -0.46% |
| COc1cc(-n2cnc3cc(-c4ccc(Cl)cc4)sc3c2=O)ccc1OCCN1CCC(c2cccc(NC(C)=O)c2)CC1 | 3.81% |
| COc1c(CNCCCCCCNCc2cc(Cl)c3ccccc3c2OC)cc(Cl)c2ccccc12 | 7.04% |
| CCc1ccc(NC(=O)c2cccc(CN3CCCN(Cc4cccc(O)c4)CC3)c2)cc1 | 3.08% |
| O=C(N[C@H](Cc1ccc(Cl)cc1)C(=O)N1CCN(c2ccnc3cc(Cl)ccc23)CC1)[C@H]1Cc2ccccc2CN1 | -0.43% |
| CN1CCN(CCCN(Cc2csc(-c3ccc(CNCc4ccccc4)cc3)n2)S(=O)(=O)c2cccc3cccnc23)CC1 | 5.92% |
| CCOc1ccc2c(=NN=Cc3ccc(F)cc3)cc(C)[nH]c2c1 | 3.21% |
| O=C(c1cc(-c2cccs2)n[nH]1)N1CCN(S(=O)(=O)c2ccc(Br)cc2)CC1 | 3.88% |
| Cc1cc2ncc(C(N)=O)c(Nc3ccc(N4CCOCC4)cc3)c2cc1S(C)(=O)=O | 3.83% |

| Structure (SMILES) | inhibition |
| --- | --- |
| O=C(/C=C/c1ccc(Cl)c(Cl)c1)NCCCCCN1CCC(CCNC(=O)C2(c3ccc(Cl)cc3)CC2)CC1 | 6.12% |
| Cc1cc(C(=O)Nc2ccc(C)c(-c3nc(N(C(=O)c4ccc(F)c(C)c4)C4CCNCC4)nc4c3ccc(=O)n4-c3c(F)cccc3F)c2)ccc1F | 0.07% |
| CN(C)c1nc2cc(-n3cnc4cc(-c5ccc(Cl)cc5)sc4c3=O)ccc2n1CCCN1CCCCC1 | 10.8% |
| CN(C)CCCOc1cccc(CCNCc2cccc(Oc3ccc(Cl)cc3)c2)c1 | 2.34% |
| COc1ccc2nccc([C@@H](O)CNCCCN(C)CCOc3cc(F)cc(F)c3)c2c1 | 7.45% |
| CCCc1cc(Cc2cnc(N)nc2N)cc(CC)c1O | 0.94% |
| Cc1cccc2nc(-c3cccc(-c4ccc(NC(=O)c5cccnc5)cc4)c3)[nH]c12 | 4.09% |
| Cn1c(=O)c(-c2c(Cl)cccc2Cl)cc2cnc(Nc3ccc(N4CCOCC4)cc3)nc21 | 41% |
| COc1ccc2nccc([C@H](O)CN3CCC(NCc4cc(C)c5c(c4)OCCO5)CC3)c2n1 | 8.31% |
| CN(CCCN(C)c1cc(NC(=O)c2ccc(F)cc2)ccn1)Cc1cccc(O)c1 | -0.11% |
| CCOc1c(CNCCCNc2nc3ccccc3[nH]2)cc(I)cc1OC | 1.56% |
| CC(C)c1ccc(CN2CCCCC(NC(=O)c3cc(-c4cccc(F)c4)cs3)C2)cc1 (stereo not given) | 3% |
| O=C(Nc1cccc(-c2nn3ncccc3c2-c2ccnc(Nc3ccc(N4CCOCC4)cc3)n2)c1)c1c(F)cccc1F | 16.6% |
| c1cncc(CNc2ncc(-c3ccsc3)c(-c3nccs3)n2)c1 | 8.95% |
| COc1cc(NC(=O)Nc2ccc([N+](=O)[O-])cc2OC)c(OC)cc1Cl | 9.29% |
| COc1cccc(OC(C)(C)c2nc(N[C@@H](C)c3ccccc3)c3cn[nH]c3n2)c1 | -1.84% |
| Cc1cccc(Nc2nccc(NCC(O)c3ccc(C(F)(F)F)cc3)n2)c1 (stereo not given) | 11.4% |
| N#Cc1ccc2c(c1)CCN(CCC1CCC(NC(=O)c3cc4cccc([N+](=O)[O-])c4[nH]3)CC1)C2 (stereo not given) | 10.8% |
| Nc1nc(N)c2c(Cl)c(N3CCOCC3)ccc2n1 | 39.5% |
| CN1CCN(c2ccnc3ccc(NC(=O)N(C)c4ccc(Cl)c(Cl)c4)cc23)CC1 | 0.31% |

target: Glucose transporter (Leishmania mexicana) (UniProt O61059); test: ST_JUDE_LEISH: Cytotoxicity at 2uM final concentration against transgenic Leishmania Mexicana promastigotes LmGT2 that are glucose transport deficient and complemented with the L. Mexicana glucose transporter 2. Activity is measured by DNA content using SYBR green in vitro; assay type: functional

| Structure (SMILES) | inhibition |
| --- | --- |
| COc1cc2ccccc2cc1OCCCN1CCN(CC(c2ccc(F)cc2)N2CCN(C(C)C)CC2)CC1 (stereo not given) | 2.29% |
| O=C(/C=C/c1ccc(Cl)c(Cl)c1)NCCCCCCN1CCN(C(=O)Nc2cccc(Cl)c2)CC1 | 3.02% |
| O=C(Nc1cccc(C(F)(F)F)c1)Nc1ccc(Cl)c(C(F)(F)F)c1 | -0.99% |
| OC(c1ccc2ccccc2c1)C1CN(CCc2ccccc2)CCC1(O)c1ccccc1 (stereo not given) | 0.03% |
| COc1ccccc1C1CC(c2ccccc2)=NN1C(=O)c1ccco1 (stereo not given) | -4.34% |
| O=C(Nc1ccc(-c2cccc(-c3nc4cc(C(F)(F)F)ccc4[nH]3)c2)cc1)c1csnn1 | 14.2% |
| Nc1c2c(nc3ccccc13)C(=Cc1ccc(O)cc1)CCC2 | 2.9% |
| Cc1ccc2nc(Cl)c3cc(C(=O)NCCCN4CCCC4)sc3c2c1 | 9.6% |
| CCOc1ccc2c(=NN=Cc3ccccn3)cc(C)[nH]c2c1 | 6.78% |
| c1ccc(-c2cc3cccc(-c4nc5cnccc5[nH]4)c3o2)cc1 | 10.6% |
| O=C(CCNc1ccnc(NCCc2ccc(F)cc2)n1)Nc1ccccc1 | 3.24% |
| COc1ccccc1-n1c(-c2ccc3ccccc3c2)csc1=NC(=O)c1ccccc1 | -4.04% |
| COc1cc(-n2cnc3cc(-c4ccc(Cl)cc4)sc3c2=O)ccc1OCCN1CCC(c2cccc(NC(C)=O)c2)CC1 | 3.05% |
| COc1c(CNCCCCCCNCc2cc(Cl)c3ccccc3c2OC)cc(Cl)c2ccccc12 | -0.2% |
| CCc1ccc(NC(=O)c2cccc(CN3CCCN(Cc4cccc(O)c4)CC3)c2)cc1 | 2.2% |
| O=C(N[C@H](Cc1ccc(Cl)cc1)C(=O)N1CCN(c2ccnc3cc(Cl)ccc23)CC1)[C@H]1Cc2ccccc2CN1 | -2.58% |
| CN1CCN(CCCN(Cc2csc(-c3ccc(CNCc4ccccc4)cc3)n2)S(=O)(=O)c2cccc3cccnc23)CC1 | 4.06% |
| CCOc1ccc2c(=NN=Cc3ccc(F)cc3)cc(C)[nH]c2c1 | 1.49% |
| O=C(c1cc(-c2cccs2)n[nH]1)N1CCN(S(=O)(=O)c2ccc(Br)cc2)CC1 | 2.13% |
| Cc1cc2ncc(C(N)=O)c(Nc3ccc(N4CCOCC4)cc3)c2cc1S(C)(=O)=O | 5.19% |

| Structure (SMILES) | inhibition |
| --- | --- |
| O=C(/C=C/c1ccc(Cl)c(Cl)c1)NCCCCCN1CCC(CCNC(=O)C2(c3ccc(Cl)cc3)CC2)CC1 | 3.58% |
| Cc1cc(C(=O)Nc2ccc(C)c(-c3nc(N(C(=O)c4ccc(F)c(C)c4)C4CCNCC4)nc4c3ccc(=O)n4-c3c(F)cccc3F)c2)ccc1F | 0.59% |
| CN(C)c1nc2cc(-n3cnc4cc(-c5ccc(Cl)cc5)sc4c3=O)ccc2n1CCCN1CCCCC1 | 5.06% |
| CN(C)CCCOc1cccc(CCNCc2cccc(Oc3ccc(Cl)cc3)c2)c1 | 0% |
| COc1ccc2nccc([C@@H](O)CNCCCN(C)CCOc3cc(F)cc(F)c3)c2c1 | 6.99% |
| CCCc1cc(Cc2cnc(N)nc2N)cc(CC)c1O | 0.25% |
| Cc1cccc2nc(-c3cccc(-c4ccc(NC(=O)c5cccnc5)cc4)c3)[nH]c12 | 2.31% |
| Cn1c(=O)c(-c2c(Cl)cccc2Cl)cc2cnc(Nc3ccc(N4CCOCC4)cc3)nc21 | 11.6% |
| COc1ccc2nccc([C@H](O)CN3CCC(NCc4cc(C)c5c(c4)OCCO5)CC3)c2n1 | -2.32% |
| CN(CCCN(C)c1cc(NC(=O)c2ccc(F)cc2)ccn1)Cc1cccc(O)c1 | -0.03% |
| CCOc1c(CNCCCNc2nc3ccccc3[nH]2)cc(I)cc1OC | 2.86% |
| CC(C)c1ccc(CN2CCCCC(NC(=O)c3cc(-c4cccc(F)c4)cs3)C2)cc1 (stereo not given) | 0.54% |
| O=C(Nc1cccc(-c2nn3ncccc3c2-c2ccnc(Nc3ccc(N4CCOCC4)cc3)n2)c1)c1c(F)cccc1F | 6.47% |
| c1cncc(CNc2ncc(-c3ccsc3)c(-c3nccs3)n2)c1 | 7.02% |
| COc1cc(NC(=O)Nc2ccc([N+](=O)[O-])cc2OC)c(OC)cc1Cl | 5% |
| COc1cccc(OC(C)(C)c2nc(N[C@@H](C)c3ccccc3)c3cn[nH]c3n2)c1 | -1.65% |
| Cc1cccc(Nc2nccc(NCC(O)c3ccc(C(F)(F)F)cc3)n2)c1 (stereo not given) | 2.83% |
| N#Cc1ccc2c(c1)CCN(CCC1CCC(NC(=O)c3cc4cccc([N+](=O)[O-])c4[nH]3)CC1)C2 (stereo not given) | 9.97% |
| Nc1nc(N)c2c(Cl)c(N3CCOCC3)ccc2n1 | 34.6% |
| CN1CCN(c2ccnc3ccc(NC(=O)N(C)c4ccc(Cl)c(Cl)c4)cc23)CC1 | 1.72% |
